Assay results taken from PubChem BioAssay.
Values joined by “and” are separate entries in the source; they are usually repeats but may differ in a detail not shown here. Equal values may be shown once. Active and inactive are the calls of the source. Unless noted, no stated cut-off is given here; in the data, active means parasite load remaining mostly below about 12% (no sharp cut-off); inactive means mostly above about 10%.

Assays:
[1] = glutamate transport activators, MN-1 cells, MN-1 cell line (AID 1612); details: MN-1 motor neuron cells, stronger effect = higher value;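 further: tested at 1 µM final; 0% = mean of DMSO vehicle wells on each plate; positive means more glutamate uptake than control and negative means less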
[2] = GFP-Q80 aggregate reduction, neuronal-like cells, cell-based, NGF-treated PC12, GFPQ80 (AID 1614); details: PC12 NGF-treated GFP-polyQ80 inclusion reduction;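 further: lower means fewer inclusions and 0 means no inclusions at all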
[3] = 75Q-TubH aggregate inhibition, S. cerevisiae, yeast (AID 1616); details: S. cerevisiae 75Q-TubH polyglutamine aggregation suppression; stronger effect = higher value
[4] = compounds altering viability of human ES cells (AID 493140; call rule not given here;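 further: cells exposed to compounds for four days before counting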); details: human embryonic stem cell survival screen; stronger effect = higher value
[5] = P. berghei load reduction in hepatocytes – cell-based, HepG2, luciferase luminescence, HepG2 viability, primary screen (AID 624349);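 further: 100% = mean of DMSO negative control wells on the same plate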; details: P. berghei liver stage in HepG2, luciferase luminescence, concentration not given here; parasite load remaining: stronger effect = lower value; viability: measured here: HepG2 viability without parasites
[6] = Wnt pathway potentiators raising nuclear beta-catenin – imaging, WNT3A-conditioned medium, mouse C2C12, NPC library, primary screen (AID 1117326; in the data active means nuclear beta-catenin stimulation mostly above about 4.2%, no sharp cut-off; inactive means mostly below about 10%); details: stronger effect = higher value
[7] = signal quenchers or enhancers, Cy5 substrate/SSB – biochemical, NIH Clinical Collection, E. coli SSB, artefact control for HCV NS3 helicase inhibitor project (AID 743268; call rule not given here); details: Cy5-oligo bound E. coli SSB, fluorescence interference
[8] = tested on: Hepatitis C virus NS3 helicase; assay: blockers of NS3h binding to DNA – biochemical, fluorescence polarization, NIH Clinical Collection, primary screen (AID 743270; call rule not given here); details: NS3 helicase binding to Cy5-dT15 DNA, stronger effect = higher value, concentration not given here
[9] = target: Single-stranded DNA-binding protein (Escherichia coli (strain K12)) (UniProt P0AGE0); assay: SSB-ssDNA binding inhibitors – biochemical, fluorescence polarization, NIH Clinical Collection, counter-screen for HCV NS3 helicase inhibitor project (AID 743271; in the data active means inhibition above about 28%); details: E. coli SSB-DNA binding, stronger effect = higher value, concentration not given here
[10] = compounds distorting NS3 helicase fluorescence signal – biochemical, NIH Clinical Collection, artefact control for HCV NS3 helicase inhibitor project (AID 743272; call rule not given here;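 further: HCV NS3 helicase with a Cy5 labelled single stranded DNA probe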); details: fluorescence interference counterscreen, HCV NS3 helicase assay; stronger effect = lower value
[11] = tested on: Hepatitis C virus NS3 helicase; assay: blockers of NS3h binding to ssDNA – biochemical, fluorescence polarization, LOPAC1280 library, primary screen (AID 687035; in the data active means inhibition above about 37%); details: Purified HCV NS3 helicase, Cy5-dT15 ssDNA binding fluorescence polarization; stronger effect = higher value; concentration not given here
[12] = compounds altering Cy5-DNA-NS3h complex signal – biochemical, LOPAC1280, artefact control for HCV NS3 helicase inhibitor project (AID 687037; call rule not given here); details: Cy5-DNA-NS3h complex fluorescence interference counterscreen

SMILES	glutamate uptake change [1] [%]	inclusion score [2]	aggregation suppression score [3]	survival [4]	parasite load remaining [5]	viability [5]	nuclear beta-catenin stimulation ([6]; at 10 µM)	nuclear beta-catenin stimulation ([6]; stimulation, at 2 µM) [%]	fluorescence ratio [7]	inhibition [8]	inhibition [9]	fluorescence ratio [10]	inhibition [11]	fluorescence ratio (interference) [12]
O=C(O)c1ccccc1C(=O)Nc1ccc(S(=O)(=O)Nc2nccs2)cc1	2.49	2	1.17	11.2 (inactive)	89% (inactive) and 53.5% (inactive) and 22.8% (inactive)	103% and 81.4% and 87.5%	0.8% (inactive)	0.7						
CCN(CC)CCOC(=O)C(Cc1cccc2ccccc12)CC1CCCO1 (configuration not stated)	-20.3	2	1.03	5.33 (inactive)			0.6% (inactive)	0.5						
CCN(CC)CCOC(=O)C(c1ccccc1)c1ccccc1	15.8	2	0.888	11.2 (inactive)			0.8% (inactive)	-1.4						
CC(=O)Nc1ccc(OCC(O)CNC(C)C)cc1 (configuration not stated)	-0.19	2	1.1	20.5 (inactive)	80.4% (inactive) and 87% (inactive) and 55.4% (inactive)	110% and 75.8% and 108%	0.5% (inactive)	1.7						
CO[C@]12C[C@@H](COC(=O)c3cncc(Br)c3)CN(C)[C@@H]1Cc1cn(C)c3cccc2c13	6.29	2	1.56	7.92 (inactive)			0.8% (inactive)	2.5						
Cc1ccnc(NS(=O)(=O)c2ccc(N)cc2)n1	-29.5	2	1.19	6.5 (inactive)	74% (inactive) and 287% (inactive) and 42.8% (inactive)	92.3% and 68.7% and 98.8%	3.8% (inactive)	1.5						
CC1=C(C(=O)O)N2C(=O)[C@@H](NC(=O)[C@H](N)c3ccc(O)cc3)[C@H]2SC1	-6.33	2.5	1.47	5 (inactive)	116% (inactive) and 83.6% (inactive)	96.4% and 77.7%	1.8% (inactive)	3.3						
CCn1cc(C(=O)O)c(=O)c2cnc(N3CCNCC3)nc21	-1.23	2	1.16	5.25 (inactive)	87.7% (inactive) and 144% (inactive)	98.7% and 73%	1.9% (inactive)	4.3						
CCOc1ccc(NC(C)=O)cc1	-13.8	1.5	0.296	8.75 (inactive)			-0.6% (inactive)	-0.9						
Cc1ccsc1/C=C/C1=NCCCN1C	1.68	2	1.28	20.3 (inactive)			-0.7% (inactive)	0.1						
O=C(O)CCC(=O)Nc1ccc(S(=O)(=O)Nc2nccs2)cc1	14.7	2	1.1	6.17 (inactive)	92.2% (inactive) and 146% (inactive) and 21.3% (inactive)	97.3% and 69.1% and 82.2%	-0.6% (inactive)	0.6						
CC(=O)Nc1ccc(O)cc1	-4.6	2	1.73	5.25 (inactive)	99.6% (inactive) and 108% (inactive) and 46.1% (inactive)	106% and 78.8% and 112%	-0.4% (inactive)	-0.2						
Cc1c(NC(C)C)c(=O)n(-c2ccccc2)n1C	28.4	2	1.14	7.42 (inactive)	102% (inactive) and 160% (inactive)	100% and 89.9%	3.6% (inactive)	7						
Nc1nc2c(c(=O)[nH]1)N(C=O)C(CNc1ccc(C(=O)N[C@@H](CCC(=O)O)C(=O)O)cc1)CN2 (some centres not stated)	-0.12	1.5	2.31	8.17 (inactive)	101% (inactive) and 95.5% (inactive) and 64.5% (inactive)	96.6% and 70.1% and 99.2%	1.7% (inactive)	4.1						
Nc1ccc(S(=O)(=O)Nc2nccs2)cc1	13.7	2	1.31	23.3 (inactive)			0% (inactive)	0						
CCn1cc(C(=O)O)c(=O)c2cc(F)c(N3CCNCC3)nc21	-7.7	2	1.11	13.2 (inactive)	165% (inactive) and 68.7% (inactive) and 19.5% (inactive)		-0.6% (inactive)	0.6						
Nc1ccc(S(N)(=O)=O)cc1	-2.33	2	1.25	5.08 (inactive)	105% (inactive) and 77.1% (inactive) and 50.7% (inactive)	101% and 73.5% and 90.2%	0.6% (inactive)	0.5						
O=C(O)CCC(=O)c1ccc(-c2ccccc2)cc1	6.02	2	-0.185	32.7 (inactive)			4.2% (inactive)	0.6						
CC(=O)N(O)CCCCCNC(=O)CCC(=O)N(O)CCCCCNC(=O)CCC(=O)N(O)CCCCCN	-8.52	2	1.05	4 (inactive)	87.4% (inactive) and 82.1% (inactive) and 111% (inactive)	104% and 70.2% and 87.4%	-0.3% (inactive)	-1.8						
CC(C)NCC(O)c1ccc2ccccc2c1 (configuration not stated)	6.56	2	0.983	5.67 (inactive)	115% (inactive) and 166% (inactive) and 45.3% (inactive)	75% and 89% and 106%	0.7% (inactive)	-1.4						

SMILES	glutamate uptake change [1] [%]	inclusion score [2]	aggregation suppression score [3]	survival [4]	parasite load remaining [5]	viability [5]	nuclear beta-catenin stimulation ([6]; at 10 µM)	nuclear beta-catenin stimulation ([6]; stimulation, at 2 µM) [%]	fluorescence ratio [7]	inhibition [8]	inhibition [9]	fluorescence ratio [10]	inhibition [11]	fluorescence ratio (interference) [12]
OC(CCN1CCCCC1)(c1ccccc1)c1ccccc1	-4.45	2	1.43	3.42 (inactive)	89.9% (inactive) and 126% (inactive)	98.8% and 84.6%	0.4% (inactive)	2.1						
CO[C@@]1(NC(=O)C(C(=O)O)c2ccc(O)cc2)C(=O)N2C(C(=O)O)=C(CSc3nnnn3C)CO[C@@H]21 (some centres not stated)	0.13	1	1.14	6.42 (inactive)	95.7% (inactive) and 71.7% (inactive)	77.5% and 90.5%	1.6% (inactive)	-0.2						
c1ccc(CN(CC2=NCCN2)c2ccccc2)cc1	16	2	1.29	15 (inactive)			3.4% (inactive)	2.4						
Nc1cc(-c2ccncc2)c[nH]c1=O	12.5	2	1.17	2.67 (inactive)	103% (inactive)	98.5%	0.5% (inactive)	1.7						
C=C1c2cccc(O)c2C(O)=C2C(=O)[C@]3(O)C(O)=C(C(N)=O)C(=O)[C@@H](N(C)C)[C@@H]3[C@@H](O)[C@H]12	-2.5	1	0.29	4.33 (inactive)	89.4% (inactive) and 160% (inactive) and 38% (inactive)	79.4% and 68.3% and 93.9%	3.6% (inactive)	2.7						
COc1cnc(NS(=O)(=O)c2ccc(N)cc2)nc1	-0.58	2	1.45	4.42 (inactive)	75.1% (inactive) and 108% (inactive) and 64.2% (inactive)	93.4% and 66.1% and 87.2%	0.2% (inactive)	2						
Cn1c(=O)c2c(ncn2CCO)n(C)c1=O	2.77	2	1.2	29.2 (inactive)	29.7% (inactive) and 108% (inactive)	47.6% and 91.1%	2.5% (inactive)	1.4						
CCCCN(CCCC)CCCOC(=O)c1ccc(N)cc1	-0.54	2	1.28	2.17 (inactive)	67.1% (inactive) and 96% (inactive) and 39.6% (inactive)	98.6% and 79.9% and 102%	0.5% (inactive)	1.7						
Nc1ccc(S(=O)(=O)NC(=O)c2ccccc2)cc1	-23.6	2	1.16	3 (inactive)	105% (inactive) and 86.8% (inactive) and 33.6% (inactive)	105% and 73% and 95.8%	1.5% (inactive)	1.1						
Cc1cc(CC(=O)O)n(C)c1C(=O)c1ccc(Cl)cc1	-4.24	2	0.565	3.5 (inactive)	103% (inactive) and 101% (inactive) and 54.3% (inactive)	94.3% and 67.7% and 106%	-0.6% (inactive)	1.7						
OCC(O)CN1CCN(c2ccccc2)CC1 (configuration not stated)	0.23	2	1.04	19.2 (inactive)	36.8% (inactive) and 188% (inactive) and 98.1% (inactive)	50.7% and 71.2% and 93.7%	-1.5% (inactive)	0.8						
Cn1c([N+](=O)[O-])cnc1COC(N)=O	17	2	1.36	19.5 (inactive)	74.3% (inactive) and 117% (inactive) and 35.4% (inactive)	101% and 70.6% and 91.7%	0.1% (inactive)	0.6						
CCN(CC)CCNC(=O)c1cc(Br)c(N)cc1OC	-4.45	2	1.35	5.42 (inactive)	69.3% (inactive) and 155% (inactive)	93.9% and 89.2%	3.8% (inactive)	-1						
CCOc1ccc(Cc2nccc3cc(OCC)c(OCC)cc23)cc1OCC	33.7	2	1.07	5.17 (inactive)	28.9% (inactive) and 13.1% (inactive)	78.6% and 42.8%	1.8% (inactive)	7.1						
Nc1ccc(S(=O)(=O)Nc2ccccn2)cc1	-8.49	2	1.05	9.08 (inactive)	73.3% (inactive) and 71.4% (inactive) and 46.1% (inactive)	93.8% and 68.3% and 99%	-0.3% (inactive)	1						
COc1cc(NS(=O)(=O)c2ccc(N)cc2)ncn1	2.45	2	1.2	3.67 (inactive)	84.2% (inactive) and 61.4% (inactive) and 48% (inactive)	97.9% and 64.7% and 90.8%	3% (inactive)	3.5						
CC1(C)OC(=O)NC1=O	12.7	2	1.01	9.33 (inactive)	76.1% (inactive) and 103% (inactive) and 63.9% (inactive)	96.6% and 74.2% and 92.6%	1.7% (inactive)	2.2						
Cc1cc(C)nc(NS(=O)(=O)c2ccc(N)cc2)n1	2.45	2	1.21	3.75 (inactive)	78.5% (inactive) and 292% (inactive) and 25.7% (inactive)	96.6% and 70.6% and 93.3%	0.2% (inactive)	0.2						
C[n+]1ccccc1/C=N/O	-3.95	2	1.54	5.75 (inactive)	55.9% (inactive) and 86% (inactive) and 126% (inactive)	133% and 101% and 76.5%	-0.7% (inactive)	-0.6	1 (inactive)	-3.18% (inactive)	-0.48% (inactive)	0.96 (inactive)		
CC(C)(Oc1ccc(CCNC(=O)c2ccc(Cl)cc2)cc1)C(=O)O	8.93	2	1.44	15.2 (inactive)			6.1% (inactive)	5.1					-2% (inactive)	1.1 (inactive)
